Source: PubChem BioAssay
Values without a mark were called inactive. For some of these results: Measured potencies and affinities stand elsewhere. Activity calls are given as the source filed them. Unless noted, how the calls were made is not given here.

Columns and labels:
[1] = antimalarial activity against Dd2 strain (AID 2302;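 active means growth inhibition above 50% at the single 2 µM test dose, taken to imply half-maximal potency below 2 µM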;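 further: 0% = DMSO untreated growth and 100% = chloroquine plus artemisinin killed control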); conditions: P. falciparum Dd2 in RBCs, LDH growth readout, 72 h; at 2 µM; active compounds read high
[2] = HepG2 cytotoxicity, primary screen, cytotoxicity control for P. falciparum antimalarial project, cell-based, ATP luminescence (AID 2303;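 active means inhibition above 50%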;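 further: 0% = DMSO wells and 100% = digitonin-killed cells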); conditions: HepG2 viability, 24-48 h, at 10 µM, active compounds read high
[3] = target: L-lactate dehydrogenase (Plasmodium falciparum (isolate CDC / Honduras)) (UniProt Q27743); experiment: PfLDH activity inhibition – cell lysate, 3D7 strain, counter-screen for P. falciparum growth inhibition project (AID 2304);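 further: 0% = vehicle and 100% = reference inhibitor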; conditions: P. falciparum 3D7 crude extract, LDH APAD/NBT absorbance; at 2 µM; active compounds read high
L-lactate dehydrogenase (Plasmodium falciparum (isolate CDC / Honduras)), sequence (Q27743 whole entry, looked up): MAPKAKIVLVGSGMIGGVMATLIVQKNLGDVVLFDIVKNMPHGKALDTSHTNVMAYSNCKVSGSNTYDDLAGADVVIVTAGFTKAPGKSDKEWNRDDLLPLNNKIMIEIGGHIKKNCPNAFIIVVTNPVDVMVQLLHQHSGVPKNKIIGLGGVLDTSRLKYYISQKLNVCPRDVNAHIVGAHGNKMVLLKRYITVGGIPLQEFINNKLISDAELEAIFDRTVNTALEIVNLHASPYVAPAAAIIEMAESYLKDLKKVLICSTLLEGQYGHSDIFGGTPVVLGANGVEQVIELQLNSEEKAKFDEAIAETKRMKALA

[4] = inhibition of 3D7 malaria parasite growth – strain 3D7 (AID 2306);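 further: 0% = DMSO wells and 100% = chloroquine plus artemisinin control wells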; conditions: P. falciparum 3D7 erythrocytic growth, LDH absorbance, 72 h; at 2 µM; active compounds read high
[5] = target: Calcium-dependent protein kinase 1 (Plasmodium falciparum (isolate 3D7)) (UniProt P62344); experiment: PfCDPK1 kinase inhibitors, biochemical, TCAMS library (AID 1159585; cut-off not given, nearly all actives have IC50 up to about 0.98 µM;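 further: inhibitors leave more ATP so luminescence rises with inhibition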); conditions: recombinant PfCDPK1, Kinase-Glo ATP depletion luminescence
Calcium-dependent protein kinase 1 (Plasmodium falciparum (isolate 3D7)), sequence (P62344 whole entry, looked up): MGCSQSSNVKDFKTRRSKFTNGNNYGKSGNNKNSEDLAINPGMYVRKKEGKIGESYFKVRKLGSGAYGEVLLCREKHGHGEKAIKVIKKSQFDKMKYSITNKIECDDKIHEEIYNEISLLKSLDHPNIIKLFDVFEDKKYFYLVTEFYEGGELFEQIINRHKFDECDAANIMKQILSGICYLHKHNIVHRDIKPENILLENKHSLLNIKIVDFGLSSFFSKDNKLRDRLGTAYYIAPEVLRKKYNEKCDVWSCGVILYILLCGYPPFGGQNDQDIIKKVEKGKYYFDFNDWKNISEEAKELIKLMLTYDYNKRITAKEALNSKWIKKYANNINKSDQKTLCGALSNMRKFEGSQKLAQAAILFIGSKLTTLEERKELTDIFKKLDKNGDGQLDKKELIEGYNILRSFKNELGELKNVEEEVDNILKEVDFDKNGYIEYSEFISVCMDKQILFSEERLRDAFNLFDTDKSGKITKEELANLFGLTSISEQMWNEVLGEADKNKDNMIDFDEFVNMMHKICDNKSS

[6] = target: Plasmodium falciparum protein kinase 6 (PK6, PF3D7_1337100) (UniProt Q8IDW1); experiment: PfPK6 kinase inhibitors, biochemical, TCAMS library (AID 1159586); conditions: recombinant PfPK6, Kinase-Glo ATP depletion luminescence
Plasmodium falciparum protein kinase 6 (PK6, PF3D7_1337100), sequence (Q8IDW1 1-305): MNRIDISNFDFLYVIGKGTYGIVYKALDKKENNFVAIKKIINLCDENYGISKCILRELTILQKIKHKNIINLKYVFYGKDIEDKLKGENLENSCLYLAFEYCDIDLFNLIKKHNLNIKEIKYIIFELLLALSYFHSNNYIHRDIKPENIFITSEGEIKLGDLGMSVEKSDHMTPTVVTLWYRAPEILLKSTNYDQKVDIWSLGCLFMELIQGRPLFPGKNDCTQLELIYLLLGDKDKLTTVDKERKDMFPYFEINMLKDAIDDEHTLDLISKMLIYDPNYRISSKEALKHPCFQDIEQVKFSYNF

[7] = target: Protein kinase 7 (PK7), Plasmodium falciparum 3D7 (PF3D7_0213400) (UniProt Q7YTF7); experiment: inhibition of Plasmodium PK7 catalytic activity – biochemical, TCAMS antimalarial set, Kinase-Glo luminescence (AID 1159587); conditions: recombinant PfPK7, Kinase-Glo ATP depletion luminescence
Protein kinase 7 (PK7), Plasmodium falciparum 3D7 (PF3D7_0213400), sequence (Q7YTF7 1-343): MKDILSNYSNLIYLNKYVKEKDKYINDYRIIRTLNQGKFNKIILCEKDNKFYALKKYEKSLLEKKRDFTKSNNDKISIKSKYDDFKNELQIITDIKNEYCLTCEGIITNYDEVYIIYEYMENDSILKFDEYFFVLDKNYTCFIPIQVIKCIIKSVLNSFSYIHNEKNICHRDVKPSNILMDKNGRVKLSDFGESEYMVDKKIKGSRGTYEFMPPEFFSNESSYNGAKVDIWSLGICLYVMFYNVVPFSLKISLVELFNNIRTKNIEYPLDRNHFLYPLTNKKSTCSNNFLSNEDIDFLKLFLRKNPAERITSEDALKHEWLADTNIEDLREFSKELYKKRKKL

[8] = target: Calcium-dependent protein kinase 4 (Plasmodium falciparum (isolate 3D7)) (UniProt Q8IBS5); experiment: PfCDPK4 kinase inhibitors, biochemical, TCAMS library (AID 1159588; cut-off not given, nearly all actives have IC50 up to about 0.91 µM); conditions: recombinant PfCDPK4, Kinase-Glo ATP depletion luminescence
Calcium-dependent protein kinase 4 (Plasmodium falciparum (isolate 3D7)), sequence (Q8IBS5 whole entry, looked up): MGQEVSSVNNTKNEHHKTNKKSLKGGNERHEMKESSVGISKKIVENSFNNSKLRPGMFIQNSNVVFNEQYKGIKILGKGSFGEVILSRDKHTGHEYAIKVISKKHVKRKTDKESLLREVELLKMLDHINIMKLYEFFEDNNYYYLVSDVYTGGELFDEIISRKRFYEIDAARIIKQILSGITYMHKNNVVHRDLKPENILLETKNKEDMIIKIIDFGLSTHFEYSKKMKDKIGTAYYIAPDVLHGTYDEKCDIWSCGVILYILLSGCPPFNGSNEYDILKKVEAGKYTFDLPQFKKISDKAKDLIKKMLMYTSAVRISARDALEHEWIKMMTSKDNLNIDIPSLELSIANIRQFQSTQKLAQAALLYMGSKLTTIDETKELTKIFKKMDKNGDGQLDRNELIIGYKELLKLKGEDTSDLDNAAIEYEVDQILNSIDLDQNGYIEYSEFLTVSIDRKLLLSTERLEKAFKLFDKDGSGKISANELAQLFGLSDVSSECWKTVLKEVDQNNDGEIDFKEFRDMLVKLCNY

Row | SMILES | growth inhibition [1] | inhibition [2] [%] | inhibition [3] [%] | growth inhibition [4] | outcome [5] | outcome [6] | outcome [7] | outcome [8]
1 | CCCCNC(c1ccc(Cl)cc1)C(O)c1ccc(Cl)cc1 (centres undefined) | 98% (active) | 13 | 4 | 99% (active) | inactive | inactive | inactive | inactive
2 | O=C(/C=C/c1ccc(Cl)c(Cl)c1)N(Cc1ccccc1)C1CCC(CN2CCC(c3c[nH]c4ccccc34)CC2)CC1 (centres undefined) | 59% (active) | 37 | -6 | 101% (active) | inactive | inactive | inactive | inactive
3 | CC(=O)C1(c2ccccc2)CCN(CCC2(c3ccc(Cl)c(Cl)c3)CN(C(=O)C3CCCC3)CCO2)CC1 (centres undefined) | 70% (active) | 11 | 1 | 88% (active) | inactive | inactive | inactive | inactive
4 | CC[C@H]1CN2CC[C@H]1C[C@H]2C(O)c1cc(OC)nc2ccccc12 (some centres undefined) | 98% (active) | -2 | -1 | 100% (active) | inactive | inactive | inactive | inactive
5 | CCOC(C(=O)OCC1CCCN1C)(c1ccccc1)c1ccccc1 (centres undefined) | 3% | 13 | 6 | 97% (active) | inactive | inactive | inactive | inactive
6 | O=C(CCC(=O)c1ccc2c3c(cccc13)CC2)NC1CCC(CN2CCC(c3c[nH]c4ccccc34)CC2)CC1 (centres undefined) | 13% | 34 | -1 | 96% (active) | inactive | inactive | inactive | inactive
7 | COC(=O)C(C)(C)c1ccc(CC(C)NCC(O)c2cccc(C(F)(F)F)c2)cc1 (centres undefined) | 98% (active) | 6 | -7 | 99% (active) | inactive | inactive | inactive | inactive
8 | O=C(Cc1cc(=O)oc2cc(O)ccc12)N1CCC(CN2CCC(c3c[nH]c4ccccc34)CC2)CC1 | -11% | 1 | 3 | 94% (active) | inactive | inactive | inactive | inactive
